Most compounds without a hit are left out; they make up all but 19% or so of the library.
HepG2 tox: qHTS for Inhibitors of TGF-b: Cytotox Counterscreen; Potency, µM (doses to about 46.1 µM), most hits filed as cytotoxic; 410,000 tested, 0.76% active; AID 588856, 2011; HepG2 CAGA-GFP viability, ATP luminescence, 18 h
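CellTiter-Glo luminescence gave cytotoxicity after 18 hours at 37 degrees C. The cells were HepG2 CAGA-GFP in 1% FBS DMEM, stimulated with 500 pg/mL TGF-beta after compound addition. %Activity was normalised to no-cell wells (complete cell-killing) and DMSO (no toxicity), and curves were fitted and classified.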
IL-1B inflam inh: qHTS for Inhibitors of Inflammasome Signaling: IL-1-beta AlphaLISA Primary Screen; THP-1 LPS/ATP IL-1B secretion, AlphaLISA, 16 h; active compounds read low; activity change, % at 57.5 µM; 360,000 tested, 4.7% active; AID 743279, 2014; in the data active = activity change below about -50%; inconclusive = mostly about -30% to -49%
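Secreted IL-1B measured by AlphaLISA bead assay after 16 h compound exposure of THP-1 cells; compounds (final up to 57.5 uM) added 1 h before LPS (250 ng/mL) and ATP (1.25 mM) stimulation; lower signal means less secretion.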
DT40 TDP1 CPT: qHTS for Inhibitors of human tyrosyl-DNA phosphodiesterase 1 (TDP1): qHTS in cells in presence of CPT; 420,000 tested, 12% active; chicken DT40 Tdp1-/-;hTDP1 cells + 20 nM CPT, ATP luminescence, 48 h; Potency, µM (doses to about 46.2 µM), most hits filed as inhibitors; also: nearly all actives have a fitted effect of over 55% in size
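Chicken DT40 Tdp1-/- cells complemented with human TDP1, 400 cells/well, exposed to compounds plus 20 nM camptothecin for at least 48 h at 37 C; viability read as ATP content by CellTiter-Glo luminescence.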
TGFb SMAD3 inh: qHTS for Inhibitors of TGF-b; AID 588855, 2011; Potency, µM (series often up to 46.1 µM), most hits filed as inhibitors; 410,000 tested, 1.2% active; HepG2 CAGA-GFP TGF-b/SMAD3 reporter, GFP fluorescence, 18 h; TGF-beta stimulated, 500 pg/mL final; also: nearly all actives have a fitted effect of over 65% in size
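Using HEPG2 CAGA-GFP reporter cells at 1000 cells/well, we pinned test compounds, stimulated with recombinant TGF-beta (500 pg/mL final) and measured total well GFP after 18 h.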
TDP1 inh: qHTS Assay for Inhibitors of Tyrosyl-DNA Phosphodiesterase (TDP1); Tyrosyl-DNA phosphodiesterase 1 (Homo sapiens), Q9NUW8; recombinant TDP1, AlphaScreen DNA substrate cleavage; Potency, µM (highest dose often 130 µM), most hits filed as inhibitors; 350,000 tested, 0.28% active; also: nearly all actives have a fitted effect of over 40% in size
Target sequence (Q9NUW8 whole entry, looked up): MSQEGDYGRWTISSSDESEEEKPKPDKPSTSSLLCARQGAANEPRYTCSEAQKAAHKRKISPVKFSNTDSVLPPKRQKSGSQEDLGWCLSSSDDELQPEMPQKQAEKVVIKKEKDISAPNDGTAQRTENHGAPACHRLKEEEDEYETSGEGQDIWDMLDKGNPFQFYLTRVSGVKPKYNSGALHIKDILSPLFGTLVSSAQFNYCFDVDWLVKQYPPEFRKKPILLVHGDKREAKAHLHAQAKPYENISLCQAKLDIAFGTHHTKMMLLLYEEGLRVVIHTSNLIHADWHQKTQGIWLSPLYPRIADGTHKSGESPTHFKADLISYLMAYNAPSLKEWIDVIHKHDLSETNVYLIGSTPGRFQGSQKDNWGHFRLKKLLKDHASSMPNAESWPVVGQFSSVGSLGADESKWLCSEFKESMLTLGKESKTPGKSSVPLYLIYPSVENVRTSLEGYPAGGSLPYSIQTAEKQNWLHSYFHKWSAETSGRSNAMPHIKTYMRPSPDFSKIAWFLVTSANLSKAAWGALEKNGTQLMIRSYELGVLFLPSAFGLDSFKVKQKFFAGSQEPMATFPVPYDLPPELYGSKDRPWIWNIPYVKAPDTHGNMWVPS
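Recombinant E. coli-expressed Tdp1 (1 nM) preincubated with compound 15 min at RT, then 5'-biotin/3'-phosphotyrosine-FITC DNA substrate (15 nM) added for 5 min. AlphaScreen beads (10 ug/ml) added, 10 min RT; tyrosine-FITC cleavage read as signal loss.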
TDP1 cell noCPT: qHTS for Inhibitors of human tyrosyl-DNA phosphodiesterase 1 (TDP1): qHTS in cells in absence of CPT. Potency, µM (top dose mostly 46.2 µM), hits mostly inhibitors. DT40 Tdp1-/- hTDP1 cells, no CPT, ATP luminescence, 48 h. 420,000 tested, 15% active; also: nearly all actives have a fitted effect of over 55% in size
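Chicken DT40 Tdp1-/- cells complemented with human TDP1, screened without camptothecin (DMSO vehicle only), 400 cells/well. Compounds pin-transferred, cells incubated at 37 °C for at least 48 hr. Growth read as ATP-dependent luminescence (CellTiter-Glo, 30 min at RT).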
A number is an active result; . = inactive; ? = inconclusive; / = no result shown; [ ] = remark or other dose. Unless noted, calls follow the shape of the dose curve; as a rule, active = well fitted curve in the direction sought with a large enough effect; inconclusive = small, poorly fitted or top-dose-only effect, or another doubt; inactive = no such curve, though single readings can be large; an effect the other way counts as inactive or inconclusive.

SMILES	HepG2 tox	IL-1B inflam inh	DT40 TDP1 CPT	TGFb SMAD3 inh	TDP1 inh	TDP1 cell noCPT
Cc1nc2ccccn2c1-c1csc(Nc2cccc(O)c2)n1	.	-104	0.73µM	?	.	1.6µM
CCc1nc(N)c(C#N)c(-c2ccccc2OC)c1C	.	.	13µM	.	.	.
CCN(CC)S(=O)(=O)c1ccc(C(=O)Nc2ccc3c(c2)OCCO3)cc1	.	.	.	.	.	.
COc1cc(OC)cc(-c2c(-c3cccs3)c3cc(-c4ccc(C(N)=O)cc4)ccc3n2C)c1	.	.	?	.	.	16µM
COC(=O)[C@@]1(Cc2ccccc2)[C@H]2c3cc(C(=O)N4CCCC4)n(Cc4ccc(S(C)(=O)=O)cc4)c3C[C@H]2CN1C(=O)c1ccccc1	/	/	/	/	.	/
O=C(CSc1nc2[nH]c(=O)cc(O)c2s1)Nc1ccc(Cl)c(C(F)(F)F)c1	.	.	.	.	.	.
CC(C)CN(C(=O)COC(=O)c1cc(=O)[nH]c2ccccc12)c1c(N)n(Cc2ccccc2)c(=O)[nH]c1=O	.	.	.	.	/	.
CS(=O)(=O)c1ccc(C(=O)NCC2(N3CCCCC3)CCCCC2)cc1	.	.	.	.	.	.
CC1CCN(S(=O)(=O)c2ccc(C(=O)N3CCCC(C(F)(F)F)C3)cc2)CC1 (centres undefined)	.	?	18µM	.	.	?
CCN(CC)CCCn1c2c(c(SCC(=O)Nc3cc(C)cc(C)c3)nc1=O)CCC2	.	-57	.	.	/	?
COCCCN(C(=O)c1cc2c(s1)CCCCC2)c1c(N)n(Cc2ccccc2)c(=O)[nH]c1=O	.	.	.	.	.	?
CCC1CCCCN1S(=O)(=O)c1ccc(NC(=O)c2cccnc2)cc1 (centres undefined)	.	.	.	.	.	?
O=C1/C(=C/c2cccnc2)Oc2cc(OS(=O)(=O)c3ccc(Cl)cc3)ccc21	.	.	?	.	.	?
CC1=C/C(=C(\c2cc(C)c(O)c(Br)c2)c2ccccc2S(=O)(=O)O)C=C(Br)C1=O	.	-81	?	.	.	?
Cc1cc(C)n(-c2ccc(C(=O)Nc3cccc(S(=O)(=O)N4CCCC4)c3)cc2)n1	.	.	18.4µM	.	.	9.2µM
CC(Oc1ccc(Br)cc1)C(=O)Nc1nc(-c2ccccn2)cs1 (centres undefined)	.	-99.3	4.61µM	?	.	3.26µM
O=C1CCCC2=C1C(c1ccc(O)c(O)c1)Nc1ccc3ccccc3c12 (centres undefined)	.	.	?	?	/	10µM
C=CCn1c(SCC(N)=O)nc2ccccc2c1=O	.	/	.	.	.	.
CCOc1cc(/C=N\NC(=O)c2ccc(NC(=O)CC)cc2)ccc1OC(=O)c1ccccc1	.	.	18.4µM	.	.	?
Cc1onc(-c2ccccc2Cl)c1C(=O)Nc1nc2ccc(S(C)(=O)=O)cc2s1	.	.	8.2µM	?	.	9.2µM
O=C(NCc1ccco1)c1cc(-c2ccco2)on1	.	.	23.1µM	.	.	?
O=C(c1ccccc1Cl)N1CCN(Cc2ccc3c(c2)OCO3)CC1	.	?	.	?	.	.
CCc1nc2ccccc2n1CCCCOc1ccc(C)cc1	.	/	?	?	.	8.2µM
Cc1cccn2c(NC(=O)c3ccccc3F)c(-c3ccccc3)nc12	.	.	.	.	/	.
C=CCn1c(=NC(=O)C2COc3ccccc3O2)sc2cccc(OC)c21 (centres undefined)	.	.	?	.	.	23µM
SMILES	HepG2 tox	IL-1B inflam inh	DT40 TDP1 CPT	TGFb SMAD3 inh	TDP1 inh	TDP1 cell noCPT
CCOC(=O)C1CCCN(C(=O)C2CCN(Cc3nc(-c4ccc(Cl)cc4)oc3C)CC2)C1 (centres undefined)	.	.	?	?	/	21µM
O=C(CCc1ccc(S(=O)(=O)NCCc2ccccc2)cc1)N1CCN(Cc2ccc3c(c2)OCO3)CC1	/	/	/	/	.	/
CCOc1ccc(N2CC(NC(=O)C3CCCC3)CC2=O)cc1 (centres undefined)	.	/	.	.	.	.
Nc1c(Cl)cc(-c2cn(CCC(=O)O)c(-c3ccncc3)n2)cc1Cl	.	.	.	?	.	.
CC(C)Sc1nc(NCc2ccco2)c2c3c(sc2n1)COC(C)(C)C3	.	.	25.9µM	.	.	14.6µM
CCCCNC(=O)NS(=O)(=O)c1ccc(C(=O)O)cc1	/	/	/	/	.	/
CC(C)Cn1c(N)c(C(=O)CCl)c(=O)n(C)c1=O	.	.	?	.	.	?
CC(OC(=O)Cn1cnc2c1c(=O)n(C)c(=O)n2C)C(=O)NC1(C#N)CCCCC1 (centres undefined)	.	.	.	.	.	.
Cn1cccc1/C=N/NC(=O)Cc1ccccc1	.	.	.	.	/	.
CCNc1ccc(-c2nc(-c3ccco3)no2)cc1[N+](=O)[O-]	.	/	.	?	.	.
Cc1cc(NS(C)(=O)=O)c(=O)n(Cc2c(F)cccc2Cl)c1	.	.	.	.	/	.
CCOC(=O)COc1nc2c(c(-c3ccco3)c1C#N)CCc1ccccc1-2	.	.	.	.	.	.
COc1ccc(NC(=O)C2CCC(C(C)(C)C)CC2)cc1S(=O)(=O)N1CCOCC1 (centres undefined)	.	.	20.6µM	.	.	?
COc1cc(-c2nnc(SCCOc3ccc(Cl)cc3)o2)cc(OC)c1OC	.	/	?	.	.	8.2µM
O=C(NCC1CCCN(C(=O)c2cccnc2)C1)c1ccc(-c2ccccc2)cc1 (centres undefined)	.	.	?	.	.	23µM
Cn1c(=S)c2[nH]c(SCCC(C)(C)C)nc2n(C)c1=O	.	.	1.5µM	?	/	1µM
O=C(NCCc1ccc(F)cc1)Nc1ccccc1Cl	.	?	.	.	.	.
CCCc1cc(=O)[nH]c2nnc(SCC(=O)Nc3ccc(OC)cc3)n12	.	/	.	?	.	.
O=C(Nc1nc(C2C3CC4CC(C3)CC2C4)cs1)c1cc2cc([N+](=O)[O-])ccc2oc1=O (centres undefined)	.	.	12µM	?	.	9.2µM
COc1ccc(-c2ccc(C(=O)Nc3ccc4c(c3)OCO4)c3occc23)c(C)c1	.	?	?	.	/	?
Cc1ccc(NS(=O)(=O)c2cc3c(cc2N(C)C)CCC(=O)N3)cc1C	/	/	/	/	.	/
CN(C(=S)Nc1ccc(SC(F)F)cc1)c1ccc(O)cc1	.	-54	?	.	.	?
CC(Oc1ccc(Br)cc1)C(=O)Nc1cc(S(=O)(=O)N2CCOCC2)ccc1N1CCCC1 (centres undefined)	.	.	?	.	/	?

Source: PubChem BioAssay (National Center for Advancing Translational Sciences (NCATS))
